Compounds with a hit are over-represented: about 19% of the library has one in this group of screens.
HT1080 IDH1KD tx = kills HT-1080 cells with IDH1 knockdown; HT-1080 IDH1 knockdown viability, ATP luminescence, 48 h; Potency, µM (highest dose often 46.1 µM), for inactives: at the top dose activity, negative = toxicity, hits mostly cytotoxic; 360,000 tested, 2% active; AID 686971;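 note: potency is the fitted concentration of half-maximal effect; 0% = DMSO wells and -100% = cell-free medium wells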
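IDH1KD HT-1080 cells, 750/well, RPMI + 5% FBS; compound pinned after 2 h settling; 48 h, 37 °C; CellTiter-Glo luminescence; % activity normalised to DMSO and no-cell wells; curves fitted, classed by r2 and efficacy.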
DT40 TDP1 no CPT = qHTS for Inhibitors of human tyrosyl-DNA phosphodiesterase 1 (TDP1): qHTS in cells in absence of CPT. DT40 Tdp1-/- hTDP1 cells, no CPT, ATP luminescence, 48 h. Potency, µM (top dose mostly 46.2 µM), for inactives: at the top dose activity change, negative = growth inhibition, hits mostly inhibitors. 420,000 tested, 15% active. AID 686978, 2013; note: potency is the fitted concentration of half-maximal effect; nearly all actives have a fitted effect of over 55% in size
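Chicken DT40 Tdp1-/- cells complemented with human TDP1, screened without camptothecin (DMSO vehicle only), 400 cells/well. Compounds pin-transferred, cells incubated at 37 °C for at least 48 hr. Growth read as ATP-dependent luminescence (CellTiter-Glo, 30 min at RT).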
DT40 TDP1 CPT = DT40-hTDP1 cell growth loss with CPT | 420,000 tested, 12% active | Potency, µM (series often up to 46.2 µM), without a hit: top-dose activity change, negative = growth inhibition, actives largely listed as inhibitors | AID 686979 | chicken DT40 Tdp1-/-;hTDP1 cells + 20 nM CPT, ATP luminescence, 48 h; note: potency is the fitted concentration of half-maximal effect; nearly all actives have a fitted effect of over 55% in size
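Chicken DT40 Tdp1-/- cells complemented with human TDP1, 400 cells/well, exposed to compounds plus 20 nM camptothecin for at least 48 h at 37 C; viability read as ATP content by CellTiter-Glo luminescence.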
HT1080NT lethal = kills 2HG-producing HT-1080-NT fibrosarcoma cells. HT-1080-NT fibrosarcoma viability, CellTiter-Glo ATP luminescence, 48 h. Potency, µM (series often up to 46.1 µM), inactives show at the top dose activity, negative = less viability, usual class: cytotoxic. 360,000 tested, 1.6% active;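 note: NT is the 2HG producing partner of a matched IDH1 knockdown line; potency is the fitted concentration of half-maximal effect; 0% = DMSO-treated cells and -100% = media-only wells without cells; nearly all actives have a fitted effect of over 55% in size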
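HT-1080-NT fibrosarcoma cells (2HG-overproducing), 750 cells/well in RPMI with 5% FBS, dosed after 2 h and incubated 48 h at 37C. CellTiter-Glo luminescence normalized to DMSO and no-cell wells; concentration-response curves fitted and classed.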
IL1B secr inh = blocks inflammasome-driven IL-1 beta release. THP-1 LPS/ATP IL-1B secretion, AlphaLISA, 16 h; stronger effect = lower value. activity change, % at 57.5 µM. 360,000 tested, 4.7% active; in the data active = activity change below about -50%; inconclusive = mostly about -30% to -49%
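THP-1 cells pretreated 1 hr with compounds (up to 57.5 uM final), then stimulated with LPS (250 ng/mL final) plus ATP (1.25 mM final); secreted IL-1B measured by AlphaLISA after 16 hr, decreased signal indicating inhibition.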
* hit, by the source's call; [ ] = dose if it differs, or a comment. Unless noted, calls come from the whole dose curve; as a rule, active = well fitted curve in the direction sought with a large enough effect; inconclusive = small, poorly fitted or top-dose-only effect, or another doubt; inactive = no such curve, though single readings can be large; an effect the other way counts as inactive or inconclusive. Unless noted, % is set by controls: 0 for no effect and ±100 for the full control effect.

What do the screens show for `O=C(CN(Cc1ccccc1)S(=O)(=O)c1ccc2c(c1)OCCO2)N/N=C/c1ccc(F)cc1`?
HT1080 IDH1KD tx: -9%[9.24 µM]; DT40 TDP1 no CPT: -20%; DT40 TDP1 CPT: -27%; HT1080NT lethal: inconclusive; IL1B secr inh: -56*

How did O=C(N/N=C1\CCCc2ccccc21)c1ccccc1Cl do in these assays?
HT1080 IDH1KD tx: -1%; DT40 TDP1 no CPT: -25%; DT40 TDP1 CPT: 2.1µM*; HT1080NT lethal: 2%; IL1B secr inh: -18

Results for COC1=CC(=O)C[C@@H](C)[C@]12Oc1c(Cl)c(OC)cc(OC)c1C2=O ?
HT1080 IDH1KD tx: inconclusive; DT40 TDP1 no CPT: 17µM*; DT40 TDP1 CPT: inconclusive; HT1080NT lethal: inconclusive; IL1B secr inh: -2

Results for CCCCN(C(=O)C(C)(C)Oc1ccc(Cl)cc1)c1c(N)n(CCC)c(=O)[nH]c1=O ?
HT1080 IDH1KD tx: 7%; DT40 TDP1 no CPT: inconclusive; DT40 TDP1 CPT: -16%; HT1080NT lethal: 9%; IL1B secr inh: -3

What do the screens show for `COc1ccc(Cn2ccnc2SCC(=O)Nc2ccccc2)cc1`?
HT1080 IDH1KD tx: -1%; DT40 TDP1 no CPT: -12%; DT40 TDP1 CPT: -12%; HT1080NT lethal: -5%; IL1B secr inh: 0

What do the screens show for `COc1ccc(OC)c(CCNC(=O)c2cc3c(=O)oc4ccc(C)cc4c3s2)c1`?
DT40 TDP1 no CPT: -24%; DT40 TDP1 CPT: 2%

Results for Cc1nn(Cc2ccc(Br)cc2)c(C)c1NC(=O)c1nn(C)cc1Cl ?
HT1080 IDH1KD tx: -3%; DT40 TDP1 no CPT: 18µM*; DT40 TDP1 CPT: inconclusive; HT1080NT lethal: -1%; IL1B secr inh: -18

Results for COc1ccc(-c2ccc(SCC(=O)c3ccccc3)nn2)cc1OC ?
HT1080 IDH1KD tx: -24%; DT40 TDP1 no CPT: 13µM*; DT40 TDP1 CPT: inconclusive; HT1080NT lethal: 0%; IL1B secr inh: -8

What do the screens show for `COc1ccc(NC(=O)/C=C\C(=O)N(c2ccc(C(C)C)cc2)C(C(=O)NCc2ccco2)c2ccc(F)cc2)cc1` (stereo not drawn)?
DT40 TDP1 no CPT: inconclusive; DT40 TDP1 CPT: 18µM*

Results for Cc1ccc(Cc2c(-c3ccc(C)cc3)nc3ccc(Cl)cn23)cc1 ?
HT1080 IDH1KD tx: 9%; DT40 TDP1 no CPT: inconclusive; DT40 TDP1 CPT: inconclusive; HT1080NT lethal: -2%; IL1B secr inh: 29

Results for CCOC(=O)c1ccccc1NS(=O)(=O)c1c(-c2ccc(C)cc2)csc1C(=O)OC ?
DT40 TDP1 no CPT: 5.8µM*; DT40 TDP1 CPT: 6.5µM*

Results for CC(=NNC(=O)c1ccccc1N)c1ccccc1O ?
HT1080 IDH1KD tx: inconclusive; DT40 TDP1 no CPT: 5.8µM*; DT40 TDP1 CPT: 5.2µM*; HT1080NT lethal: inconclusive; IL1B secr inh: 128

Results for COc1ccc2[nH]cc(C(=O)CNc3nc(C)cs3)c2c1 ?
HT1080 IDH1KD tx: -29%; DT40 TDP1 no CPT: inconclusive; DT40 TDP1 CPT: inconclusive; HT1080NT lethal: -24%; IL1B secr inh: -12

How did C=CCNC(=S)N1CCC(C(=O)c2ccc(OC)cc2)CC1 do in these assays?
HT1080 IDH1KD tx: -29%; DT40 TDP1 no CPT: inconclusive; DT40 TDP1 CPT: inconclusive; HT1080NT lethal: -17%; IL1B secr inh: 16

Results for NC(N)=NC(N)=Nc1cccc(Cl)c1 ?
HT1080 IDH1KD tx: -1%; DT40 TDP1 no CPT: 21µM*; DT40 TDP1 CPT: inconclusive; HT1080NT lethal: 8%; IL1B secr inh: -19

What do the screens show for `COc1ccc([C@H]2CC(=O)C=C(c3ccccc3Oc3ccccc3)C2)cc1`?
HT1080 IDH1KD tx: -6%; DT40 TDP1 no CPT: inconclusive; DT40 TDP1 CPT: inconclusive; HT1080NT lethal: -20%; IL1B secr inh: -25

How did COc1ccc(NC(=O)c2oc3cc(C)c(C)cc3c2C)c(OC)c1 do in these assays?
HT1080 IDH1KD tx: -2%[9.24 µM]; DT40 TDP1 no CPT: inconclusive; DT40 TDP1 CPT: -18%; HT1080NT lethal: -4%; IL1B secr inh: -11

Results for CC1(C(=O)Nc2ccc3c(c2)OCO3)CCN1C(=O)Cc1cccc2ccccc12 (stereo not drawn) ?
HT1080 IDH1KD tx: -19%; DT40 TDP1 no CPT: 16µM*; DT40 TDP1 CPT: 21µM*; HT1080NT lethal: -16%; IL1B secr inh: 6

How did CCC(C)(C)n1nnnc1C(c1ccc(C)cc1)N1CCC(C)CC1 (stereo not drawn) do in these assays?
HT1080 IDH1KD tx: -22%; DT40 TDP1 no CPT: inconclusive; DT40 TDP1 CPT: 13µM*; HT1080NT lethal: -27%; IL1B secr inh: -5

How did Cc1ccc2ccc(C(Nc3cccc(C(F)(F)F)c3)c3cccnc3)c(O)c2n1 (stereo not drawn) do in these assays?
HT1080 IDH1KD tx: -10%; DT40 TDP1 no CPT: inconclusive; DT40 TDP1 CPT: inconclusive; HT1080NT lethal: -1%; IL1B secr inh: 60

How did O=C(Cc1ccc(F)cc1)Nc1nnc(SCC(=O)N2CCCCC2)s1 do in these assays?
HT1080 IDH1KD tx: 6%; DT40 TDP1 no CPT: -4%; DT40 TDP1 CPT: -4%; HT1080NT lethal: 1%; IL1B secr inh: 13

What do the screens show for `COc1ccc(-c2cc(C(=O)N(C)Cc3nc4ccccc4c(=O)[nH]3)c3ccccc3n2)cc1OC`?
HT1080 IDH1KD tx: -4%; DT40 TDP1 no CPT: 21µM*; DT40 TDP1 CPT: inconclusive; HT1080NT lethal: -4%; IL1B secr inh: -24

How did O=C(Cc1ccccc1)NC(Nc1ccccc1)C(Cl)(Cl)Cl (stereo not drawn) do in these assays?
HT1080 IDH1KD tx: 0%; DT40 TDP1 no CPT: -20%; DT40 TDP1 CPT: inconclusive; HT1080NT lethal: 2%; IL1B secr inh: -9

What do the screens show for `COc1cc(OC)c(NS(=O)(=O)c2c(C(=O)N3CCCCCC3)c(C)n(C)c2C)cc1Cl`?
DT40 TDP1 no CPT: 21µM*; DT40 TDP1 CPT: inconclusive

How did CCN(CC)c1ccc(NC(=O)c2cnn(-c3ccccc3)c2-n2cccc2)c(C)c1 do in these assays?
DT40 TDP1 no CPT: 10µM*; DT40 TDP1 CPT: 15µM*

Source: PubChem (National Center for Advancing Translational Sciences (NCATS))
